Assay outcomes from PubChem.
HSF1 activator = increases HSF-1 driven luciferase reporter signal; hit rate 1.7% among 300,000; NIH3T3-HGL HSF-1 luciferase reporter, MG132, 8 h; 100% = twice DMSO control signal; AID 504408; activation, % at 9 µM;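 active means mean replicate activation of at least 50% with a set share of replicates each reaching 50%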;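 further: 0% = median of the neutral control wells and 100% = twice that signal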
TROY signal inh = blocks TROY-dependent signaling in reporter cells; Q293 LMP1-TROYcd NF-kB luciferase reporter, 4 h; inhibition, % at 10 µM; hit rate 0.98% among 360,000; AID 1347056;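 active means compounds whose plate-normalised and pattern-corrected inhibition of the luciferase reporter signal at the single screening dose is 50% or more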
HSP90 inh = inhibitors of HSP90 luciferase refolding in rabbit reticulocyte lysate; AID 1789; luciferase refolding luminescence, 3 h; hit rate 0.91% among 290,000; inhibition, % at 5.6 µM;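 active means inhibition above the screen-wide mean plus 3 SD, computed separately per campaign, cut at about 16% in these data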;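 further: 0% = DMSO wells and 100% = 60 µM geldanamycin wells; inhibitors lower the luminescence because luciferase stays unfolded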
EBV LMP1 NFkB = Epstein-Barr LMP1 NF-kappaB reporter inhibition. LMP1-induced NF-kappaB luciferase reporter cells, luminescence. inhibition, % at 12.5 µM. hit rate 0.69% among 350,000; in the data active means inhibition above about 41%;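 further: 0% = neutral control wells and 100% = reference inhibitor control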
TWEAK-Fn14 inh = blocks TWEAK-Fn14 interaction in a reporter cell assay; hit rate 2% among 360,000; inhibition, % at 10 µM; AID 1159606; TWEAK-stimulated Fn14 reporter cells, luciferase luminescence, 8 h; in the data active means inhibition above about 50%
HSF1 inhib = HSF1 inhibition | NIH3T3-HGL HSE-luciferase, MG132-induced, luminescence 8 h; hits give low values | activity change, negative = inhibition, % at 7.5 µM (by protocol) | hit rate 0.77% among 300,000;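 active means more than half of replicate wells show activity change below -50%, luminescence cut by over half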;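 further: luciferase reports HSF-1 transcriptional activity via heat shock element; 0% = median of DMSO wells and -100% = zero luminescence signal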
Starred values were filed as active, the others as inactive; ? = inconclusive; / = no result shown. Sampled rows, rich in hits. Any-hit rate of the full collection: about 4.7%.

SMILES	HSF1 activator	TROY signal inh	HSP90 inh	EBV LMP1 NFkB	TWEAK-Fn14 inh	HSF1 inhib
COc1ccc(NC(=O)CSc2nc(N)c3cc4c(nc3n2)CCCC4)cc1	57.7*	-54.1	4.3	2.1	-2.5	40.6
COc1ccc(C2=NCCn3nc4cc([N+](=O)[O-])ccc4c32)cc1	-74.2	-24.9	/	-0.7	-25.3	-66.0*
CCOc1ccc(NC(=O)c2ccco2)c([N+](=O)[O-])c1	54.4*	-61.8	-4.7	-2.9	-2.2	24.3
COC(=O)c1sccc1NC(=O)Nc1ccccc1C	/	-5.8	2.8	3.6	1.1	/
CC(C)Oc1cc(F)ccc1-c1cc(C(=O)NCc2cccs2)[nH]n1	/	-7.0	/	/	11.4	/
CCC(CO)NCC#Cc1ccccc1 (stereo not given)	62.1*	1.7	1.2	0.5	-1.8	32.2
COc1ccc2c(c1)c1c(c(=O)n(-c3ccc(C)cc3)c(=O)n1CC(=O)NCC1CCCO1)n2C (stereo not given)	/	5.7	/	3.2	13.8	/
Cc1noc(/C=C/c2ccccn2)c1[N+](=O)[O-]	?	23.1	0.1	22.9	56.2*	34.1
CCCNC(=O)c1ccc(N2CCC3(CC2)CC(c2cccc(Br)c2)=NO3)c(NC(=O)c2ccc(Br)cc2)c1	-91.0	10.8	/	1.7	-39.8	-88.8*
CC(C)c1ccc(CC(=O)N2CCC2(C)C(=O)NS(=O)(=O)c2ccc(Cl)s2)cc1 (stereo not given)	/	-2.9	/	/	6.7	/
Cc1cccc(C)c1OCC(=O)NNC(=O)c1ccoc1C	-5.2	/	-2.0	1.1	51.2*	-3.8
Nc1c(S(=O)(=O)c2ccccc2)c2nc3ccccc3nc2n1Cc1ccco1	13.4	8.0	2.0	-12.9	18.7	8.6
Cc1cc(C)n2nc(CC(=O)NC3CCCCCC3)nc2n1	-18.6	5.6	-0.9	64.4*	5.1	-7.2
O=C(O)/C=C/C(=O)Nc1ccc(Oc2ccccc2)cc1	-59.0	-21.1	3.9	3.0	10.6	-54.1*
Cc1cc(C(=O)CN2C(=O)c3ccccc3C2=O)c(C)n1Cc1cccs1	27.2	-2.2	1.6	50.4*	83.2*	8.3
CCCc1nc2ccc(C)cn2c1Cc1ccc(OC)cc1C	/	9.4	/	/	12.8	/
CC(C)OC(=O)CSc1nc(N)c(C#N)c(-c2cccs2)c1C#N	-3.1	43.0	4.3	7.8	40.5	1.1
CCCC(=O)N(c1ccc2oc(C)c(C(C)=O)c2c1)S(=O)(=O)c1ccc(C)c([N+](=O)[O-])c1	23.2	39.4	0.0	0.2	45.4	3.9
CCOC(=O)c1c(-c2ccco2)csc1NC(=O)CSc1nnc(N)s1	15.5	9.1	3.9	-12.8	4.7	14.1
Cc1ccc(NC(=O)c2nc(S(=O)(=O)Cc3ccccc3C)ncc2Cl)cc1C	-30.6	85.6*	3.3	28.0	82.8*	-11.1
Cc1cc(C)c2[nH]c(=O)c(CN(Cc3cccs3)C(=S)NCc3ccco3)cc2c1	8.0	39.1	1.0	16.1	63.9*	16.2
COc1ccc(S(=O)(=O)N2CCCC(C(=O)NCc3ccco3)C2)cc1Cl (stereo not given)	9.2	-7.7	3.9	0.7	86.2*	-4.0
Cn1c(/N=C(\N)c2ccccc2)nc2ccccc21	/	-50.2	/	-77.6	-13.9	/
Cc1ccccc1Nc1nnc(SCc2cc([N+](=O)[O-])cc3c2OCOC3)s1	56.2*	-4.3	0.0	5.1	-18.8	30.4
CC(C)C[C@H]1CNC(=O)C(=O)N1C[C@H]1CCCN1C[C@H](CC(C)C)N1C[C@H](CC(C)C)N(CCc2ccccc2)C(=O)C1=O	/	5.0	/	/	23.0	/
SMILES	HSF1 activator	TROY signal inh	HSP90 inh	EBV LMP1 NFkB	TWEAK-Fn14 inh	HSF1 inhib
Cc1cc(C(=O)COC(=O)c2cccnc2Cl)c(C)n1C	/	4.0	/	39.6	75.8*	/
CCN1CCN(Cc2ccc(NC(=O)c3ccc(C)c(NC(=O)c4cncc(-c5cccs5)c4)c3)cc2C(F)(F)F)CC1	/	-15.1	/	71.0*	-102.2	/
N#CC(C#N)=NNc1ccc([N+](=O)[O-])cc1	-6.9	56.4*	-1.4	15.5	21.3	4.2
COc1ccc(NC(=O)C2(C)CCN2Cc2ccc(C(C)C)cc2)cc1OC (stereo not given)	/	22.4	/	/	13.2	/
COc1ccccc1/C=C/C(=O)c1ccccc1	23.4	-50.9	-3.2	-16.9	12.0	8.5
Cc1ccc(/C=N/NC(=O)c2ccncc2)cc1	32.8	-9.9	-0.5	2.2	3.4	-3.3
CCN(c1ccccc1)S(=O)(=O)c1ccc(Cl)c(C(=O)N(CC2CCCO2)C2CCS(=O)(=O)C2)c1 (stereo not given)	-64.1	-6.2	-2.3	10.1	9.1	-58.2*
O=C1/C(=C/c2ccccc2Cl)SC(=S)N1CCC(=O)N1CCCCC1CCO (stereo not given)	68.3*	1.0	4.7	0.9	4.3	39.2
O=C1/C(=C/c2ccc([N+](=O)[O-])cc2)C=C(c2ccccc2)N1c1ccc(O)cc1	94.6*	3.0	-1.7	38.1	49.6	44.9
CCN(CC)S(=O)(=O)c1ccc(/C=C/C(=O)Nc2ccc(F)cc2F)cc1	24.9	3.1	-3.7	-6.4	75.9*	7.1
Cc1cccc(NC2=C/C(=N/S(=O)(=O)c3cccs3)c3ccccc3C2=O)c1	/	32.2	4.0	-2.2	97.2*	/
C[C@H]1CN([C@@H](C)CO)S(=O)(=O)c2ccc(Br)cc2O[C@@H]1CN(C)C(=O)Cc1cccnc1	/	2.2	/	2.7	-3.9	/
O=C(Nc1ccn(CCCN2CCN(Cc3ccc(F)cc3)CC2)c(=O)n1)OCc1ccccc1	/	25.6	/	13.4	1.7	/
C[C@@H]1CCCCO[C@H](CN(C)C(=O)Nc2ccc3c(c2)OCO3)[C@H](C)CN([C@@H](C)CO)C(=O)c2cc(NS(=O)(=O)c3ccc(Cl)cc3)ccc2O1	/	17.4	/	-8.6	19.2	/
Oc1c(N=NC(=S)Nc2ccccc2F)c2ccccc2n1Cc1ccccc1Cl	-2.6	17.2	2.3	?	-5.6	-5.2
O=C(Nc1ccc(Cl)cc1Cl)NC1CCCC1	19.0	-43.9	-1.5	-5.9	0.8	5.8
Cc1ccc(O)c(N)c1	/	37.3	/	4.4	33.5	/
CCOc1ccc2noc3c2c1C(=O)c1ccccc1-3	32.4	-51.2	8.2	-2.6	-11.7	5.7
COc1ccc(NC(=O)CCSc2ccc(F)cc2)cc1	55.5*	-93.3	-0.5	-11.6	-34.8	21.6
CCCNC(=O)c1cc(C2CCCN(C(=O)c3ccc(OC)cc3)C2)on1 (stereo not given)	/	14.1	/	/	6.2	/
COc1ccc(/C=N/NC(=O)c2nc(-c3ccccc3)cc(-c3ccccc3)n2)cc1	12.6	-22.3	-0.5	-45.5	29.6	3.6
C/C(CC(=O)Nc1ccc2ccccc2c1)=N\NC(=O)c1ccc(O)c(O)c1	55.4*	-7.0	2.1	-11.8	19.2	14.2
Cc1ccc(NC(=O)CCN2C(=O)C3CCCCC3C2=O)cc1[N+](=O)[O-] (stereo not given)	-62.8	-8.1	/	-9.3	0.7	-53.2*
CC(C)C[C@H](CO)Nc1nc(Nc2cccc(Cl)c2)c2ncn(C(C)C)c2n1	2.0	47.2	/	-11.3	78.7*	3.2
COc1cc(/C=C2\CCC(C3CCCC3)C2=O)cc(OC)c1OC (stereo not given)	16.7	-55.0	-2.4	0.4	-80.8	2.2
